What was measured:
Test in all cases: cell viability of combination (% of vehicle); higher = less cytotoxic
Conditions in all cases: 1 µM; 72 h; partner dose: 10 nM
HCI01 [1] = test system: HCI01 (cells of a triple-negative basal-like breast cancer xenograft)
Procedure: (§1)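 PDX cells were treated for 72 h with each drug at 1 µM plus carfilzomib (10 nM; 100 nM for WHIM2). Luciferase viability is expressed as percent of vehicle.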

UCD52 [2] = test system: UCD52 (cells of a triple-negative basal-like breast cancer xenograft)
Procedure: as §1

WHIM30 = test system: WHIM30 (cells of a triple-negative basal-like breast cancer xenograft)
Procedure: as §1

HCI01 [3] = test system: HCI01; remark: listed apart in the source
Procedure: (§2)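 PDX cells were treated for 72 h with each drug at 1 µM plus afatinib (10 nM; 1 µM for WHIM30). Luciferase viability is expressed as percent of vehicle.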

UCD52 [4] = test system: UCD52; remark: listed apart in the source
Procedure: as §2

WHIM2 = test system: WHIM2 (cells of a triple-negative basal-like breast cancer xenograft)
Procedure: as §2

## CCCCCOc1ccc(-c2ccc(-c3ccc(C(=O)N[C@H]4C[C@@H](O)[C@@H](O)NC(=O)[C@@H]5[C@@H](O)[C@@H](C)CN5C(=O)[C@H]([C@@H](C)O)NC(=O)[C@H]([C@H](O)[C@@H](O)c5ccc(O)cc5)NC(=O)[C@@H]5C[C@@H](O)CN5C(=O)[C@H]([C@@H](C)O)NC4=O)cc3)cc2)cc1 [Anidulafungin] + CC(C)C[C@H](NC(=O)[C@H](CCc1ccccc1)NC(=O)CN1CCOCC1)C(=O)N[C@@H](Cc1ccccc1)C(=O)N[C@@H](CC(C)C)C(=O)[C@@]1(C)CO1 [Carfilzomib]
HCI01 [1]
  cell viability of combination: 73.7
UCD52 [2]
  cell viability of combination: 60

## CC(=O)C1(O)Cc2c(O)c3c(c(O)c2C(OC2CC(N)C(O)C(C)O2)C1)C(=O)c1ccccc1C3=O.Cl (stereo not given) [Idarubicin HCl] + CC(C)C[C@H](NC(=O)[C@H](CCc1ccccc1)NC(=O)CN1CCOCC1)C(=O)N[C@@H](Cc1ccccc1)C(=O)N[C@@H](CC(C)C)C(=O)[C@@]1(C)CO1 [Carfilzomib]
HCI01 [1]
  cell viability of combination: 187
UCD52 [2]
  cell viability of combination: 21.1

## Br.Cc1ccc(Sc2ccccc2N2CCNCC2)c(C)c1 + CC(C)C[C@H](NC(=O)[C@H](CCc1ccccc1)NC(=O)CN1CCOCC1)C(=O)N[C@@H](Cc1ccccc1)C(=O)N[C@@H](CC(C)C)C(=O)[C@@]1(C)CO1 [Carfilzomib]
HCI01 [1]
  cell viability of combination: 98.3
UCD52 [2]
  cell viability of combination: 50.8
WHIM30
  cell viability of combination: 15.7

## CC[C@@]1(O)C(=O)OCc2c1cc1n(c2=O)Cc2cc3c(CN(C)C)c(O)ccc3nc2-1.Cl [Topotecan HCl] + CC(C)C[C@H](NC(=O)[C@H](CCc1ccccc1)NC(=O)CN1CCOCC1)C(=O)N[C@@H](Cc1ccccc1)C(=O)N[C@@H](CC(C)C)C(=O)[C@@]1(C)CO1 [Carfilzomib]
HCI01 [1]
  cell viability of combination: 55.9
UCD52 [2]
  cell viability of combination: 54.7
WHIM30
  cell viability of combination: 7.58

## Clc1ccc(COC(Cn2ccnc2)c2ccc(Cl)cc2Cl)c(Cl)c1.O=[N+]([O-])O (stereo not given) [Miconazole Nitrate] + CC(C)C[C@H](NC(=O)[C@H](CCc1ccccc1)NC(=O)CN1CCOCC1)C(=O)N[C@@H](Cc1ccccc1)C(=O)N[C@@H](CC(C)C)C(=O)[C@@]1(C)CO1 [Carfilzomib]
HCI01 [1]
  cell viability of combination: 87.1
UCD52 [2]
  cell viability of combination: 59.3
WHIM30
  cell viability of combination: 14

## CC(C)Nc1cc(-c2c[nH]c(C(=O)NC(CO)c3cccc(Cl)c3)c2)c(Cl)cn1 (stereo not given) + CC(C)C[C@H](NC(=O)[C@H](CCc1ccccc1)NC(=O)CN1CCOCC1)C(=O)N[C@@H](Cc1ccccc1)C(=O)N[C@@H](CC(C)C)C(=O)[C@@]1(C)CO1 [Carfilzomib]
HCI01 [1]
  cell viability of combination: 94
UCD52 [2]
  cell viability of combination: 48.9

## CC(Oc1cc(-c2cnn(C3CCNCC3)c2)cnc1N)c1c(Cl)ccc(F)c1Cl [(R)-Crizotinib] + CC(C)C[C@H](NC(=O)[C@H](CCc1ccccc1)NC(=O)CN1CCOCC1)C(=O)N[C@@H](Cc1ccccc1)C(=O)N[C@@H](CC(C)C)C(=O)[C@@]1(C)CO1 [Carfilzomib]
HCI01 [1]
  cell viability of combination: 146
UCD52 [2]
  cell viability of combination: 49.1

## CC1(C)CCC(c2ccc(Cl)cc2)=C(CN2CCN(c3ccc(C(=O)NS(=O)(=O)c4ccc(NC(CCN5CCOCC5)CSc5ccccc5)c(S(=O)(=O)C(F)(F)F)c4)cc3)CC2)C1 (stereo not given) [ABT-263 (Navitoclax)] + CC(C)C[C@H](NC(=O)[C@H](CCc1ccccc1)NC(=O)CN1CCOCC1)C(=O)N[C@@H](Cc1ccccc1)C(=O)N[C@@H](CC(C)C)C(=O)[C@@]1(C)CO1 [Carfilzomib]
HCI01 [1]
  cell viability of combination: 47
UCD52 [2]
  cell viability of combination: 31.8
WHIM30
  cell viability of combination: 13.3

## CC(C)C[C@H](NC(=O)[C@H](Cc1ccccc1)NC(=O)c1cnccn1)B(O)O [Bortezomib] + CC(C)C[C@H](NC(=O)[C@H](CCc1ccccc1)NC(=O)CN1CCOCC1)C(=O)N[C@@H](Cc1ccccc1)C(=O)N[C@@H](CC(C)C)C(=O)[C@@]1(C)CO1 [Carfilzomib]
HCI01 [1]
  cell viability of combination: 28.8
UCD52 [2]
  cell viability of combination: 15.5

## CC(C)(C)c1ccc(C(=O)CCCN2CCC(OC(c3ccccc3)c3ccccc3)CC2)cc1 [Ebastine] + CC(C)C[C@H](NC(=O)[C@H](CCc1ccccc1)NC(=O)CN1CCOCC1)C(=O)N[C@@H](Cc1ccccc1)C(=O)N[C@@H](CC(C)C)C(=O)[C@@]1(C)CO1 [Carfilzomib]
HCI01 [1]
  cell viability of combination: 74
UCD52 [2]
  cell viability of combination: 59.8
WHIM30
  cell viability of combination: 15.8

## COc1cc2c(Oc3ccc(NC(=O)C4(C(=O)Nc5ccc(F)cc5)CC4)cc3F)ccnc2cc1OCCCN1CCOCC1 + CC(C)C[C@H](NC(=O)[C@H](CCc1ccccc1)NC(=O)CN1CCOCC1)C(=O)N[C@@H](Cc1ccccc1)C(=O)N[C@@H](CC(C)C)C(=O)[C@@]1(C)CO1 [Carfilzomib]
HCI01 [1]
  cell viability of combination: 75.8
UCD52 [2]
  cell viability of combination: 32.5
WHIM30
  cell viability of combination: 22.4

## Cc1nc(Nc2ncc(C(=O)Nc3c(C)cccc3Cl)s2)cc(N2CCN(CCO)CC2)n1 + CN(C)C/C=C/C(=O)Nc1cc2c(Nc3ccc(F)c(Cl)c3)ncnc2cc1O[C@H]1CCOC1 [Afatinib]
HCI01 [3]
  cell viability of combination: 41.5
UCD52 [4]
  cell viability of combination: 27.6
WHIM2
  cell viability of combination: 30.8

## CCC(NC(=O)C(C)NC)C(=O)N1CC(O)CC1Cc1c(-c2[nH]c3cc(F)ccc3c2CC2CC(O)CN2C(=O)C(CC)NC(=O)C(C)NC)[nH]c2cc(F)ccc12 (stereo not given) + CC(C)C[C@H](NC(=O)[C@H](CCc1ccccc1)NC(=O)CN1CCOCC1)C(=O)N[C@@H](Cc1ccccc1)C(=O)N[C@@H](CC(C)C)C(=O)[C@@]1(C)CO1 [Carfilzomib]
HCI01 [1]
  cell viability of combination: 61.9
UCD52 [2]
  cell viability of combination: 43
WHIM30
  cell viability of combination: 11.4

## CCN(CC)CCNC(=O)c1c(C)[nH]c(C=C2C(=O)Nc3ccc(F)cc32)c1C [Sunitinib] + CC(C)C[C@H](NC(=O)[C@H](CCc1ccccc1)NC(=O)CN1CCOCC1)C(=O)N[C@@H](Cc1ccccc1)C(=O)N[C@@H](CC(C)C)C(=O)[C@@]1(C)CO1 [Carfilzomib]
HCI01 [1]
  cell viability of combination: 66
UCD52 [2]
  cell viability of combination: 59.3
WHIM30
  cell viability of combination: 33.2

## CC1=CC(=O)c2ccccc2C1=O [Menadione] + CN(C)C/C=C/C(=O)Nc1cc2c(Nc3ccc(F)c(Cl)c3)ncnc2cc1O[C@H]1CCOC1 [Afatinib]
HCI01 [3]
  cell viability of combination: 55.8
UCD52 [4]
  cell viability of combination: 74.6
WHIM2
  cell viability of combination: 50.2

## CC1(C)Cc2c(-c3ccccc3)c(-c3ccc(Cl)cc3)c(CC(=O)O)n2C1 [Licofelone] + CC(C)C[C@H](NC(=O)[C@H](CCc1ccccc1)NC(=O)CN1CCOCC1)C(=O)N[C@@H](Cc1ccccc1)C(=O)N[C@@H](CC(C)C)C(=O)[C@@]1(C)CO1 [Carfilzomib]
HCI01 [1]
  cell viability of combination: 83.7
UCD52 [2]
  cell viability of combination: 64.7
WHIM30
  cell viability of combination: 18.6

## CNCCC(Oc1cccc2ccccc12)c1cccs1.Cl (stereo not given) [Duloxetine HCl] + CN(C)C/C=C/C(=O)Nc1cc2c(Nc3ccc(F)c(Cl)c3)ncnc2cc1O[C@H]1CCOC1 [Afatinib]
HCI01 [3]
  cell viability of combination: 45.3
UCD52 [4]
  cell viability of combination: 59.8
WHIM2
  cell viability of combination: 41.1

## COc1cc(C(=O)O)ccc1NC(=O)C1NC(CC(C)(C)C)C(C#N)(c2ccc(Cl)cc2F)C1c1cccc(Cl)c1F (stereo not given) + CC(C)C[C@H](NC(=O)[C@H](CCc1ccccc1)NC(=O)CN1CCOCC1)C(=O)N[C@@H](Cc1ccccc1)C(=O)N[C@@H](CC(C)C)C(=O)[C@@]1(C)CO1 [Carfilzomib]
HCI01 [1]
  cell viability of combination: 79.1
UCD52 [2]
  cell viability of combination: 62.7
WHIM30
  cell viability of combination: 23.5

## CC(C)CC(NC(=O)CNC(=O)c1cc(Cl)ccc1Cl)B(O)O (stereo not given) + CC(C)C[C@H](NC(=O)[C@H](CCc1ccccc1)NC(=O)CN1CCOCC1)C(=O)N[C@@H](Cc1ccccc1)C(=O)N[C@@H](CC(C)C)C(=O)[C@@]1(C)CO1 [Carfilzomib]
HCI01 [1]
  cell viability of combination: 43.7
UCD52 [2]
  cell viability of combination: 19.8
WHIM30
  cell viability of combination: 9.5

## Cl.Cl.O=C1c2c(O)ccc(O)c2C(=O)c2c(NCCNCCO)ccc(NCCNCCO)c21 [Mitoxantrone HCl] + CN(C)C/C=C/C(=O)Nc1cc2c(Nc3ccc(F)c(Cl)c3)ncnc2cc1O[C@H]1CCOC1 [Afatinib]
HCI01 [3]
  cell viability of combination: 61.6
UCD52 [4]
  cell viability of combination: 32.2
WHIM2
  cell viability of combination: 13.5

## CC(=O)c1cc2c(o1)C(=O)c1ccccc1C2=O [Napabucasin] + CN(C)C/C=C/C(=O)Nc1cc2c(Nc3ccc(F)c(Cl)c3)ncnc2cc1O[C@H]1CCOC1 [Afatinib]
HCI01 [3]
  cell viability of combination: 16.2
UCD52 [4]
  cell viability of combination: 17.4
WHIM2
  cell viability of combination: 29.7

## Cl.Clc1ccccc1CN1CCc2sccc2C1 [Ticlopidine HCl] + CC(C)C[C@H](NC(=O)[C@H](CCc1ccccc1)NC(=O)CN1CCOCC1)C(=O)N[C@@H](Cc1ccccc1)C(=O)N[C@@H](CC(C)C)C(=O)[C@@]1(C)CO1 [Carfilzomib]
HCI01 [1]
  cell viability of combination: 78.4
UCD52 [2]
  cell viability of combination: 58.7
WHIM30
  cell viability of combination: 16

## CNC(=O)c1cc(Oc2ccc(NC(=O)Nc3ccc(Cl)c(C(F)(F)F)c3)cc2)ccn1 [Sorafenib] + CC(C)C[C@H](NC(=O)[C@H](CCc1ccccc1)NC(=O)CN1CCOCC1)C(=O)N[C@@H](Cc1ccccc1)C(=O)N[C@@H](CC(C)C)C(=O)[C@@]1(C)CO1 [Carfilzomib]
HCI01 [1]
  cell viability of combination: 69
UCD52 [2]
  cell viability of combination: 49
WHIM30
  cell viability of combination: 18

## CCCCCCCCCCCCCCCCOP(=O)([O-])OCC[N+](C)(C)C [Miltefosine] + CC(C)C[C@H](NC(=O)[C@H](CCc1ccccc1)NC(=O)CN1CCOCC1)C(=O)N[C@@H](Cc1ccccc1)C(=O)N[C@@H](CC(C)C)C(=O)[C@@]1(C)CO1 [Carfilzomib]
HCI01 [1]
  cell viability of combination: 75.2
UCD52 [2]
  cell viability of combination: 71.6
WHIM30
  cell viability of combination: 22.7

## CNC(=O)c1cc(Oc2ccc(NC(=O)Nc3ccc(Cl)c(C(F)(F)F)c3)c(F)c2)ccn1.Cl [Regorafenib hydrochloride] + CC(C)C[C@H](NC(=O)[C@H](CCc1ccccc1)NC(=O)CN1CCOCC1)C(=O)N[C@@H](Cc1ccccc1)C(=O)N[C@@H](CC(C)C)C(=O)[C@@]1(C)CO1 [Carfilzomib]
HCI01 [1]
  cell viability of combination: 77.7
UCD52 [2]
  cell viability of combination: 52.7
WHIM30
  cell viability of combination: 32.8

From the supplement of paper PMC6992640
